# HP1b chromo inh = blocks HP1-beta chromodomain binding to methylated histone tails; P83916; AlphaScreen HP1-beta / biotin-H3K9me3 peptide binding; Potency, µM (top dose mostly 114 µM), for the others: at the highest dose activity change, negative = inhibition, most hits filed as inhibitors; 0.56% of 390,000 active; AID 540317; further: potency means the concentration at half of the fitted maximal effect; nearly all actives have a fitted effect of over 70% in size
#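 AlphaScreen: HP1-beta (50 nM) preformed 30 min with biotin-H3(1-18)K9me3 peptide (50 nM) in PBS pH 7.4, 0.01% Tween-20. Compound added for 30 min at RT, then streptavidin donor/nickel chelate acceptor beads (10 ug/mL) for 30 min.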
# JMJD2E inh = JMJD2E (human) inhibition | B2RXH2 | JMJD2E catalytic domain, FDH-coupled NADH fluorescence (FDH is formaldehyde dehydrogenase) | Potency, µM (top dose mostly 57.1 µM), inactives show top-dose activity change, negative = inhibition, most hits filed as inhibitors | 1.6% of 230,000 active; active means well fitted inhibition curve with a large enough effect, not every such curve was filed as active; inconclusive means small, poorly fitted or top-dose-only effect, or another doubt; inactive means no such curve, though single readings can be large or run the other way;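 further: potency means the concentration at half of the fitted maximal effect; 0% = wells with enzyme and -100% = buffer wells without enzyme; nearly all actives have a fitted effect of over 50% in size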
# L3MBTL1 inh = L3MBTL1 (human) inhibition; AlphaScreen L3MBTL1–H3K9me1 peptide binding; Potency, µM (doses to about 57.1 µM), for the others: at the highest dose activity, negative = inhibition, actives largely listed as inhibitors; 0.66% of 230,000 active; further: potency means the concentration at half of the fitted maximal effect; on the % scale 0 is the no-effect control and ±100 the full control effect; nearly all actives have a fitted effect of over 60% in size
#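 AlphaScreen proximity signal between nickel-chelate acceptor and streptavidin donor beads (final 10 ug/mL) reports binding of 50 nM L3MBTL1 to 75 nM biotin-H3 K9me1 peptide; complex incubated with compounds 30 min at room temperature; cefsulodin titration as control.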
# BAZ2B block = inhibitors of human BAZ2B bromodomain; Q9UIF8; AlphaScreen BAZ2B-H3K14Ac peptide displacement; Potency, µM (titrated, usually from 114 µM), inactives show top-dose activity change, negative = inhibition, actives largely listed as inhibitors; 4.4% of 360,000 active; further: potency means the concentration at half of the fitted maximal effect; on the % scale 0 is the no-effect control and ±100 the full control effect; nearly all actives have a fitted effect of over 60% in size
#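 Protein-peptide AlphaScreen: BAZ2B 50 nM, b-H3K14Ac 50 nM, 1x PBS pH 7.4 + 0.01% Tween-20. Preincubation 30 min RT; cpd 30 min RT (top 110 uM); beads 20 min RT, light-protected.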
# PI5P4K alpha inh = PI5P4K alpha (human) kinase inhibition. PI5P4Kalpha enzyme, ADP-Glo luminescence, 60 min; active compounds read low. max response, %. 1.2% of 330,000 active. AID 652105. P48426; active means max response of -50% or lower; inconclusive means between -30% and -50%; inactive means -30% or higher; further: value at the top dose of about 77 µM; on the % scale 0 is the no-effect control and ±100 the full control effect
#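 Single end-point luminescence (ADP-Glo) quantified ADP from PI5P4Kalpha turnover; ATP 5 microM final, 1 h at RT, 0.1% CHAPS and 0.28 mM EGTA in HEPES pH 7.4.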
# JMJD2A Tudor = inhibitors of human JMJD2A Tudor domain; AlphaScreen JMJD2A-Tudor / H3K4me3 peptide binding; Potency, µM (top dose mostly 114 µM), for inactives: top-dose activity change, negative = inhibition, most hits filed as inhibitors; AID 504339; 4.4% of 390,000 active; further: potency means the concentration at half of the fitted maximal effect; on the % scale 0 is the no-effect control and ±100 the full control effect; nearly all actives have a fitted effect of over 50% in size
# Starred values were filed as active, the others as inactive; ? = inconclusive; . = not tested or not shown; [ ] = dose if it differs, or a comment. Most compounds without a hit are left out; they make up all but 5.7% or so of the library. Unless noted, the call rests on the fitted dose curve; in most records, active means well fitted inhibition curve with a large enough effect; inconclusive means small, poorly fitted or top-dose-only effect; inactive means no such curve, though single readings can be large or run the other way.
SMILES,HP1b chromo inh,JMJD2E inh,L3MBTL1 inh,BAZ2B block,PI5P4K alpha inh,JMJD2A Tudor
COc1cccc(Cn2ncc3c4sc(C)cc4n(C)c3c2=O)c1,.,.,.,.,.,-19%
CCOC(=O)C1CCCN(CCC(=O)Nc2ccccc2)C1 (stereo unspecified),48%,8%,.,-5%,-4,5%
CC(=O)Nc1ccc(NS(=O)(=O)c2cc(-c3n[nH]c(=O)c4ccccc34)ccc2C)cc1,3%,5%,-10%,79µM*,-20,-17%
CC(C)Cn1c(-c2ccc(F)cc2)n[nH]c1=S,?,?,0%,5%,-3,7.9µM*
Cc1ccc(C)n1-c1nnc(N2CCC(C(=O)Nc3ccccc3Br)CC2)s1,15%,.,.,-13%,.,-25%
O=C1CSC(=S)N1Cc1ccccc1,.,.,.,.,-6,.
Cn1cccc1C(=O)C(=O)Nc1ccc(Cl)cc1,-2%,-3%,-3%,-31%,0,-3%[11.4 µM]
COC(=O)CCC(C(=O)CN1C(=O)c2ccccc2C1=O)N1C(=O)c2ccccc2C1=O (stereo unspecified),?,.,.,.,-9,-24%
O=C(CSc1ncn[nH]1)N1N=C2/C(=C/c3ccco3)CCCC2C1c1ccco1 (stereo unspecified),-25%,-13%,.,?,.,56µM*
Cc1ccc(Nc2c(-c3ccccn3)nc3ccc(C)cn23)cc1,8%,4%,.,.,4,45µM*
CCOC(=O)C(NCc1ccccn1)(NC(=O)c1cccnc1)C(F)(F)F (stereo unspecified),42%,1%,.,56µM*,3,63µM*
COc1ccc(NC2CCCN(C(=O)c3ccc(OC)cc3OC)C2)cc1 (stereo unspecified),-17%,.,.,?,-5,-27%
CCCCc1ccc(-n2c(Cc3cccs3)n[nH]c2=S)cc1,-19%,-14%,-13%,?,-5,?
Cn1nnnc1Sc1ncnc2scc(-c3cccc(Cl)c3)c12,.,.,.,.,.,-27%
Cc1onc(-c2ccccc2)c1C(=O)NC(=S)NNC(=O)c1ccc(O)cc1,-7%,2%,34%,3%,-20,?
CSc1ccc(CN2CCN(C(=O)c3ccc([N+](=O)[O-])cc3)CC2)cc1,?,?,-5%,50µM*,-6,22µM*
Cc1ccc(C(=O)NCCSc2c[nH]c3ccccc23)cc1C,6%,.,.,-25%,.,-29%
CCc1cccc(NS(=O)(=O)c2cc(-c3cnc(C)o3)ccc2OC)c1,-26%,.,.,?,.,?
CC1CCCN(CC(O)CN2CCN(CC(O)CN3CCCC(C)C3)C(C)C2)C1 (stereo unspecified),26%,.,.,.,-1,-7%
O=Cc1cc(Cl)ccc1OCCN1CCC(Cc2ccccc2)CC1,?,.,2%,?,-5,20µM*
Cc1ccc(/C=N/NC(=O)c2ccccc2OCc2cccc(Br)c2)o1,?,?,0%,-39%,-18,-36%
NC1=C(Cl)C(=O)c2ccccc2C1=O,-19%,.,.,.,-56*,89µM*
Cc1ccc(C(=O)NNC(=O)c2ccccc2)cc1S(=O)(=O)N1CCCCC1,54%,.,-1%,1%,-2,6%
CC(=O)c1ccc(Nc2ccc3cc(S(=O)(=O)N4CCCC4)ccc3n2)cc1,35%,.,.,2%,.,-25%
c1ccc(Cc2c[nH]c3ccccc23)cc1,20%,.,-8%,-33%,5,-20%
SMILES,HP1b chromo inh,JMJD2E inh,L3MBTL1 inh,BAZ2B block,PI5P4K alpha inh,JMJD2A Tudor
C#CCOCCOCCOCCNc1nc(N2CCN(C(=O)[C@H]([C@@H](C)CC)n3cc(CCCN=C(N)N)nn3)CC2)nc(N2CCN(C(=O)[C@H](Cc3ccc(O)cc3)n3cc(CCO)nn3)CC2)n1,28%,?,5%,?,5,?
Cc1ccc(OCCOCCN2CCN(C)CC2)c(C(C)(C)C)c1,?,.,-5%,56µM*,3,5.6µM*
O=C(O)c1cn(-c2ccc(F)cc2)c2cc(N3CCNCC3)c(F)cc2c1=O,24%,?,.,.,6,50µM*
C[C@H]1Cc2c(-c3ccccc3)nc3c(c2CO1)CN(C(=O)Nc1cccc(C#N)c1)CC3,.,9%[11.4 µM],.,.,.,.
COc1ccc(Br)cc1S(=O)(=O)N1CCN(S(=O)(=O)c2ccc3c(c2)OCCO3)CC1,.,.,.,.,.,-17%
Cc1cc(C)c(OCCCCN2CCC(C)CC2)c(Br)c1,?,?,.,?,-4,5µM*
COc1ccc(OC)c2c(=O)cc(C(=O)O)[nH]c12,-2%,-11%,.,?,-12,79µM*
Cc1ccc(SCC(=O)Nc2ccc(F)cc2[N+](=O)[O-])cc1C,50µM*,-3%,?,13µM*,8,?
Cc1cc(-c2n[nH]c(=S)n2/N=C/c2c[nH]c3ccccc23)n[nH]1,11%,-16%,-10%,-22%,-12,10µM*
COc1ccc(-n2nc3c(N4CCC(C(=O)NCCc5ccco5)CC4)nnc(C)c3c2C)cc1,24%,.,.,-8%,-7,50µM*
COc1ccc(Cc2nnc(NC(=O)c3cc(OC)c(OC)c(OC)c3)s2)cc1,23%,.,-12%,-33%,4,-25%
COC(=O)C1=C(C(=O)OC)SC(=C2C(=S)C(C)(C)N(C(=O)C3CC3)c3ccccc32)S1,7.1µM*,6%,.,8.9µM*,.,6.3µM*
O=C1CN(C(=O)COC(=O)/C=C/c2ccco2)c2ccccc2N1,1%,1%,-5%,?,-11,-12%
COc1ccc(Cn2c(C3CC3)nc3ccc(NC(C)=O)cc3c2=O)cc1,47%,?,-4%,-13%,-9,-12%
COc1ccc(CN2CCCC(C(=O)N3CCCCC3)C2)c(OC)c1 (stereo unspecified),-13%,.,-4%,-27%,-9,?
O=C(Nc1ccc(Nc2ccccc2)cc1)c1cc([N+](=O)[O-])ccc1Cl,19%,.,-20%,40µM*,9,?
Cc1cc(C)c(C)c(OCCn2ccnc2)c1,41%,.,-12%,-39%,0,-25%
O=[N+]([O-])c1ccc(/C=C/C2=NN(c3ccccc3)C(c3ccco3)C2)o1 (stereo unspecified),?,3%,?,32µM*,-62*,3.2µM*
O=C(CCn1nnc2ccccc21)N1CCC(O)(c2cccc(F)c2)CC1,-11%,5%,-2%,-2%,-15,50µM*
O=C(c1ccco1)N(Cc1cccnc1)c1nc2ccc(F)cc2s1,16%,.,.,-16%,.,-15%
